{"source": "the supplement of paper PMC6658780", "note": "Counter-ions that a name gives are not always drawn. ± gives the standard deviation of the averaged measurements.", "data": [{"system": "Escherichia coli ATCC BAA-2469", "assay": "percent growth inhibition of drug + antibiotic vs DMSO control; higher = more growth inhibition", "details": "antibiotic (0.125x MIC): ciprofloxacin; 7 µM", "description": "(§1)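 Prestwick drugs tested at 20 uM and 7 uM with an antibiotic at 0.125x MIC (16 mg/L when MIC >128 mg/L) against E. coli ATCC BAA-2469 (NDM-1) in CAMHB, 384-well plates, duplicate runs. Percent growth inhibition was computed from OD600 (24 h minus 0 h) relative to DMSO wells. Drug + DMSO-only wells are also given. […]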", "units": {"percent growth inhibition": "%"}, "values": [{"smiles": "Nc1nc(O)c2ncn(CCC(CO)CO)c2n1", "note": "[Penciclovir]", "percent growth inhibition": "7.81 ± 16"}, {"smiles": "CO[C@H]1/C=C/O[C@@]2(C)Oc3c(C)c(O)c4c(O)c(c(/C=N/N5CCN(C)CC5)c(O)c4c3C2=O)NC(=O)/C(C)=C\\C=C\\[C@H](C)[C@H](O)[C@@H](C)[C@@H](O)[C@@H](C)[C@H](OC(C)=O)[C@@H]1C", "note": "[Rifampicin]", "percent growth inhibition": "13.5 ± 3.6"}, {"smiles": "C[C@H]1[C@H](NC(=O)/C(=N\\OC(C)(C)C(=O)O)c2csc(N)n2)C(=O)N1S(=O)(=O)O", "note": "[Aztreonam]", "percent growth inhibition": "0.0872 ± 14"}, {"smiles": "CS(=O)(=O)c1ccc([C@@H](O)[C@@H](CF)NC(=O)C(Cl)Cl)cc1", "note": "[Florfenicol]", "percent growth inhibition": "35.4 ± 4.7"}, {"smiles": "OC(CCN1CCCC1)(c1ccccc1)C1CCCCC1", "note": "(stereo not given) [Procyclidine hydrochloride]", "percent growth inhibition": "10.9 ± 16"}, {"smiles": "CN(C)c1ccc(O)c2c1C[C@H]1C[C@H]3[C@H](N(C)C)C(O)=C(C(N)=O)C(=O)[C@@]3(O)C(O)=C1C2=O", "note": "[Minocycline hydrochloride]", "percent growth inhibition": "36.9 ± 6.3"}, {"smiles": "Cc1nnc(NS(=O)(=O)c2ccc(N)cc2)s1", "note": "[Sulfamethizole]", "percent growth inhibition": "9.62 ± 10"}, {"smiles": "O=C1c2c(O)ccc(O)c2C(=O)c2c(NCCNCCO)ccc(NCCNCCO)c21", "note": "[Mitoxantrone dihydrochloride]", "percent growth inhibition": "6.59 ± 1.5"}, {"smiles": "C#C[C@]1(OC(C)=O)CC[C@H]2[C@@H]3CCC4=C[C@@H](OC(C)=O)CC[C@@H]4[C@H]3CC[C@@]21C", "note": "[Ethynodiol diacetate]", "percent growth inhibition": "5.09 ± 12"}]}, {"system": "Escherichia coli ATCC BAA-2469", "assay": "percent growth inhibition of drug + antibiotic vs DMSO control; higher = more growth inhibition", "details": "antibiotic (0.125x MIC): ciprofloxacin; 20 µM", "description": "as §1", "units": {"percent growth inhibition": "%"}, "values": [{"smiles": "Nc1nc(O)c2ncn(CCC(CO)CO)c2n1", "note": "[Penciclovir]", "percent growth inhibition": "-2.9 ± 7.2"}, {"smiles": "CO[C@H]1/C=C/O[C@@]2(C)Oc3c(C)c(O)c4c(O)c(c(/C=N/N5CCN(C)CC5)c(O)c4c3C2=O)NC(=O)/C(C)=C\\C=C\\[C@H](C)[C@H](O)[C@@H](C)[C@@H](O)[C@@H](C)[C@H](OC(C)=O)[C@@H]1C", "note": "[Rifampicin]", "percent growth inhibition": "101 ± 2.1"}, {"smiles": "CS(=O)(=O)c1ccc([C@@H](O)[C@@H](CF)NC(=O)C(Cl)Cl)cc1", "note": "[Florfenicol]", "percent growth inhibition": "88.8 ± 2.8"}, {"smiles": "OC(CCN1CCCC1)(c1ccccc1)C1CCCCC1", "note": "(stereo not given) [Procyclidine hydrochloride]", "percent growth inhibition": "8.13 ± 9.2"}, {"smiles": "CN(C)c1ccc(O)c2c1C[C@H]1C[C@H]3[C@H](N(C)C)C(O)=C(C(N)=O)C(=O)[C@@]3(O)C(O)=C1C2=O", "note": "[Minocycline hydrochloride]", "percent growth inhibition": "101 ± 3.3"}, {"smiles": "Cc1nnc(NS(=O)(=O)c2ccc(N)cc2)s1", "note": "[Sulfamethizole]", "percent growth inhibition": "4.47 ± 6"}, {"smiles": "O=C1c2c(O)ccc(O)c2C(=O)c2c(NCCNCCO)ccc(NCCNCCO)c21", "note": "[Mitoxantrone dihydrochloride]", "percent growth inhibition": "52.9 ± 1.9"}, {"smiles": "C#C[C@]1(OC(C)=O)CC[C@H]2[C@@H]3CCC4=C[C@@H](OC(C)=O)CC[C@@H]4[C@H]3CC[C@@]21C", "note": "[Ethynodiol diacetate]", "percent growth inhibition": "8.86 ± 3.1"}]}, {"system": "Escherichia coli ATCC BAA-2469", "assay": "percent growth inhibition of drug + antibiotic vs DMSO control; higher = more growth inhibition", "details": "antibiotic (0.125x MIC): gentamicin; 7 µM", "description": "as §1", "units": {"percent growth inhibition": "%"}, "values": [{"smiles": "OCCN1CCN(CCCN2c3ccccc3Sc3ccc(C(F)(F)F)cc32)CC1", "note": "[Fluphenazine dihydrochloride]", "percent growth inhibition": "1.67 ± 0.74"}, {"smiles": "C[C@H]1[C@H](NC(=O)/C(=N\\OC(C)(C)C(=O)O)c2csc(N)n2)C(=O)N1S(=O)(=O)O", "note": "[Aztreonam]", "percent growth inhibition": "24.6 ± 5.5"}, {"smiles": "Cn1c(=O)c2c(ncn2C)n(C)c1=O", "note": "[Caffeine]", "percent growth inhibition": "1.53 ± 7.1"}, {"smiles": "CN(C)c1ccc(O)c2c1C[C@H]1C[C@H]3[C@H](N(C)C)C(O)=C(C(N)=O)C(=O)[C@@]3(O)C(O)=C1C2=O", "note": "[Minocycline hydrochloride]", "percent growth inhibition": "38.6 ± 5.5"}, {"smiles": "COc1cc(C(=O)NCc2ccc(OCCN(C)C)cc2)cc(OC)c1OC", "note": "[Trimethobenzamide hydrochloride]", "percent growth inhibition": "0.833 ± 1.4"}, {"smiles": "Nc1nnc(-c2cccc(Cl)c2Cl)c(N)n1", "note": "[Lamotrigine]", "percent growth inhibition": "7.06 ± 4.8"}, {"smiles": "CCCCNc1c(C(=O)OCC)c(C)nc2c1cnn2CC", "note": "[Tracazolate hydrochloride]", "percent growth inhibition": "0.683 ± 0.77"}, {"smiles": "CCN(CC)CCNC(=O)c1cc(Br)c(N)cc1OC", "note": "[Bromopride]", "percent growth inhibition": "1.42 ± 2.4"}, {"smiles": "COc1cc(NS(=O)(=O)c2ccc(N)cc2)nc(OC)n1", "note": "[Sulfadimethoxine]", "percent growth inhibition": "1.55 ± 1.5"}, {"smiles": "CO/N=C(\\C(=O)N[C@@H]1C(=O)N2C(C(=O)O)=C(COC(N)=O)CS[C@H]12)c1ccco1", "note": "[Cefuroxime sodium salt]", "percent growth inhibition": "-0.221 ± 4.4"}, {"smiles": "O=C(Nc1ccc([N+](=O)[O-])cc1Cl)c1cc(Cl)ccc1O", "note": "[Niclosamide]", "percent growth inhibition": "10.1 ± 2"}, {"smiles": "COc1ccc2c(c1)c(CC(=O)OCC(=O)O)c(C)n2C(=O)c1ccc(Cl)cc1", "note": "[Acemetacin]", "percent growth inhibition": "2.64 ± 1.7"}, {"smiles": "C#C[C@]1(O)CC[C@H]2[C@@H]3CCC4=C(CCC(=O)C4)[C@H]3CC[C@@]21C", "note": "[Norethynodrel]", "percent growth inhibition": "4.39 ± 3.6"}, {"smiles": "CCOC(=O)c1ccc(OC(=O)CCCCCNC(=N)N)cc1", "note": "[Gabexate mesilate]", "percent growth inhibition": "4.82 ± 3.7"}]}, {"system": "Escherichia coli ATCC BAA-2469", "assay": "percent growth inhibition of drug + antibiotic vs DMSO control; higher = more growth inhibition", "details": "antibiotic (0.125x MIC): gentamicin; 20 µM", "description": "as §1", "units": {"percent growth inhibition": "%"}, "values": [{"smiles": "C[C@H]1[C@H](NC(=O)/C(=N\\OC(C)(C)C(=O)O)c2csc(N)n2)C(=O)N1S(=O)(=O)O", "note": "[Aztreonam]", "percent growth inhibition": "81.2 ± 19"}, {"smiles": "Cc1cccc(C)c1NC(=O)C1CCCCN1C", "note": "(stereo not given) [Mepivacaine hydrochloride]", "percent growth inhibition": "1.04 ± 3.1"}, {"smiles": "CN(C)c1ccc(O)c2c1C[C@H]1C[C@H]3[C@H](N(C)C)C(O)=C(C(N)=O)C(=O)[C@@]3(O)C(O)=C1C2=O", "note": "[Minocycline hydrochloride]", "percent growth inhibition": "84.6 ± 15"}]}, {"system": "Escherichia coli ATCC BAA-2469", "assay": "percent growth inhibition of drug + antibiotic vs DMSO control; higher = more growth inhibition", "details": "antibiotic (0.125x MIC): meropenem; 7 µM", "description": "as §1", "units": {"percent growth inhibition": "%"}, "values": [{"smiles": "CC[C@H]1OC(=O)[C@H](C)[C@@H](O[C@H]2C[C@@](C)(OC)[C@@H](O)[C@H](C)O2)[C@H](C)[C@@H](O[C@@H]2O[C@H](C)C[C@H](N(C)C)[C@H]2O)[C@](C)(O)C[C@@H](C)CN(C)[C@H](C)[C@@H](O)[C@]1(C)O", "note": "[Azithromycin]", "percent growth inhibition": "20.7 ± 7.2"}, {"smiles": "C[C@H]1[C@H](NC(=O)/C(=N\\OC(C)(C)C(=O)O)c2csc(N)n2)C(=O)N1S(=O)(=O)O", "note": "[Aztreonam]", "percent growth inhibition": "14.9 ± 16"}, {"smiles": "O=C(O)CN(CCN(CC(=O)O)CC(=O)O)CCN(CC(=O)O)CC(=O)O", "note": "[Pentetic acid]", "percent growth inhibition": "-3.74 ± 3.2"}, {"smiles": "Nc1c2ccccc2nc2ccccc12", "note": "[Aminacrine]", "percent growth inhibition": "13.7 ± 12"}]}, {"system": "Escherichia coli ATCC BAA-2469", "assay": "percent growth inhibition of drug + antibiotic vs DMSO control; higher = more growth inhibition", "details": "antibiotic (0.125x MIC): meropenem; 20 µM", "description": "as §1", "units": {"percent growth inhibition": "%"}, "values": [{"smiles": "CC[C@H]1OC(=O)[C@H](C)[C@@H](O[C@H]2C[C@@](C)(OC)[C@@H](O)[C@H](C)O2)[C@H](C)[C@@H](O[C@@H]2O[C@H](C)C[C@H](N(C)C)[C@H]2O)[C@](C)(O)C[C@@H](C)CN(C)[C@H](C)[C@@H](O)[C@]1(C)O", "note": "[Azithromycin]", "percent growth inhibition": "50.1 ± 20"}, {"smiles": "Nc1c2ccccc2nc2ccccc12", "note": "[Aminacrine]", "percent growth inhibition": "40.9 ± 17"}]}]}
